ABHD5 PLIN5 PPI: ABHD5-PLIN5 interaction inhibitors, primary screen, cell lysate, split luciferase complementation, luminescence; Split G. princeps luciferase complementation, 4 h; AID 602281, 2012; Perilipin-5 (Homo sapiens) + 1-acylglycerol-3-phosphate O-acyltransferase ABHD5 (Homo …; inhibition, % at 4 µM; 360,000 compounds, 0.78% hits;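 active means inhibition above the mean inhibition across every tested compound plus 3 SD, cut at about 22% in these data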;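 further: 0% = DMSO only wells and the 100% control is not disclosed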
sPLA2-III inh: human group III sPLA2 inhibitors, primary screen, biochemical, QFRET, BODIPY PC-A2 liposome substrate; Group 3 secretory phospholipase A2 (Homo sapiens), Q9NZ20; QFRET BODIPY PC-A2 liposome hydrolysis, fluorescence; inhibition, % at 12.2 µM; 370,000 compounds, 0.56% hits; AID 743126, 2013;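 active means inhibition above mean plus 3 SD of compounds lying within the high and low control bounds, cut at about 19% in these data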;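 further: 0% = median of test compound wells and 100% = no enzyme DMSO wells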
Target sequence (Q9NZ20 whole entry, looked up): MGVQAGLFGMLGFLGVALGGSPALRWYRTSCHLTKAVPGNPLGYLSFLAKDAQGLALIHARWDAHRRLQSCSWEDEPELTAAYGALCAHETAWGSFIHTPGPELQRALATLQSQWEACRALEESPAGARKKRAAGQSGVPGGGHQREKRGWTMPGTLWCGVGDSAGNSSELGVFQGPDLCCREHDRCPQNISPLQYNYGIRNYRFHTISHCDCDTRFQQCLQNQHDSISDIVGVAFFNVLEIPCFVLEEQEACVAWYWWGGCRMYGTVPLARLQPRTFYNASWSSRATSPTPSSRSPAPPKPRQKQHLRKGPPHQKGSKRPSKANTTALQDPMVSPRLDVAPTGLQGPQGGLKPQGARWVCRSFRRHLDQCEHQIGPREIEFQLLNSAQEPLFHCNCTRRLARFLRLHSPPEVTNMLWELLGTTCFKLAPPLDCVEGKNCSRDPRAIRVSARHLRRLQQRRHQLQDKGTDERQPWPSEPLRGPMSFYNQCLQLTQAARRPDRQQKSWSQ
Myeloid diff MLP: induction of myeloid progenitor differentiation, primary screen, cell-based, flow cytometry, MLPCN library | ER-HoxA9 myeloid progenitors, lysozyme-GFP differentiation | calls only at 10 µM | 360,000 compounds, 1% hits;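 active means normalized GFP-positive differentiation at or above the plate's own cutoff, the solvent-only control mean plus 3 SD; inconclusive means no clear call, values can overlap the other calls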;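 further: cells exposed to compound for four days before flow analysis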
Rtt109 HAT inh: inhibitors of C. albicans Rtt109/Vps75 HAT, primary screen, biochemical, ThioGlo CoA-SH fluorescence, plate reader. 330,000 compounds, 0.16% hits. inhibition, % at 34.9 µM. purified Rtt109/Vps75, 4 h;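 active means inhibition of at least 50% in every replicate; inconclusive means best replicate reaches 50% inhibition but some replicates fall short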
DAGLB inh: DAGLB lipase inhibitors, primary screen, biochemical, fluorescence, HTS; HEK293T DAGLB membrane lysate, EnzChek fluorogenic substrate; inhibition, % at 5.17 µM; 340,000 compounds, 0.059% hits; AID 504411, 2011; in the data active means inhibition above about 34%;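 further: 0% = enzyme with vehicle and 100% = wells lacking enzyme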
H9c2 protect: cardioprotection against H2O2-induced cell death, primary screen, uHTS, H9c2 cells, ATPLite luminescence | H9c2 cardiomyocytes, H2O2 injury protection, 2 h | AID 588492, 2011 | 360,000 compounds, 0.63% hits | protection from H2O2 cell death, % at 20 µM;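 active means compounds giving at least 50% protection of heart cells from peroxide-induced death in the single-dose screen, raw or plate-pattern-corrected value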;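 further: 0% = DMSO wells with peroxide and 100% = DMSO wells without peroxide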
Active calls of the source: *; i = inactive; ? = inconclusive; . = no result shown; + = active, no number. An excerpt weighted towards active compounds, which were near 2.9% of everything screened.

SMILES	ABHD5 PLIN5 PPI	sPLA2-III inh	Myeloid diff MLP	Rtt109 HAT inh	DAGLB inh	H9c2 protect
Cc1ccc(NC(=O)Nc2ccnc(-c3cccnc3)n2)cc1	-9	6	i	0	0	78*
O=C(N/N=C/c1cc(Br)cc(Br)c1O)c1cccc(S(=O)(=O)N2CCOCC2)c1	9	13	i	.	4	50*
O=C(N/N=C/c1cccc([N+](=O)[O-])c1O)C(O)(c1ccccc1)c1ccccc1	7	10	i	10	11	63*
O=C1/C(=C\c2cc(Cl)c(O)c(Cl)c2)SC(=S)N1Cc1ccccc1	3	-13	+	-11	-64	-17
O=c1oc2ccccc2c(N2CCCC2)c1[N+](=O)[O-]	2	12	i	4	-1	14
O=C(O)c1ccccc1C(=O)Nc1ccc(Oc2ccc3ccccc3c2)cc1	1	5	+	5	-1	-3
O=C(O)C1CC=CCC1C(=O)NCc1ccc2c(c1)OCO2 (centres undefined)	12	2	+	-6	2	5
Cc1cccn2c(=O)c3cc(C(=O)NCCN4CCOCC4)n(C)c3nc12	3	2	+	-62	2	11
Cc1cc(Nc2cccc(F)c2)nc(NCc2ccccc2)n1	19	-24	+	7	-2	-20
COCc1cc(C)c(C#N)c(=S)[nH]1	-16	.	i	80*	2	-5
CCc1c(C)nc2cc(-c3cc(OC)cc(OC)c3)nn2c1N1CCN(CCN2CCOCC2)CC1	2	-5	i	-2	-2	91*
COc1ccc(C(c2c(O)ccc3ccccc23)N2CCOCC2)c(OC)c1 (centres undefined)	96*	20*	i	0	-7	-3
O=C(O)C1Cc2ccccc2-c2ccccc2C1	-10	0	i	-25	3	-3
Cc1cccc(NC(=O)c2nc[nH]c2C(=O)NCCCCCCNC(=O)c2[nH]cnc2C(=O)Nc2cccc(C)c2)c1	-10	3	i	-3	2	95*
COc1ccccc1CNc1nc(NC(C)C)nc2cc(-c3ccccc3)sc12	8	-16	+	.	.	-14
CCOCCN1CCN(c2c(C)c(C)nc3cc(-c4cc(OC)cc(OC)c4)nn23)CC1	-4	-11	i	-5	-5	41
N#CC1=C(N)Oc2c(ccc3cccnc23)C1c1cccnc1 (centres undefined)	-3	-4	?	-15	1	83*
COc1cccc2cccc(/C=N/n3cnnc3)c12	-2	0	i	-29	3	1
CCCCCC(=O)N1C[C@@H](n2cc(COC(=O)c3ccccc3)nn2)[C@H](O)C[C@@H]1c1ccc(OC)cc1	-1	-10	i	.	1	-2
Nc1ccc2c(c1)Nc1ccccc1CC2	3	18	+	0	7	-4
Cc1ccc(NC(=O)CN2CCN(C(=O)c3ccco3)CC2)cc1	-4	-2	i	2	2	1
Cc1cc(=O)oc2c(N)nccc12	22*	.	i	.	.	-5
COc1ccc(CC(NC(C)=O)C(=O)NC2CCN(C(=O)c3cc(OC)c(OC)c(OC)c3)CC2)cc1 (centres undefined)	3	2	i	-4	2	-12
O=C(OCC1OC(n2ncc(=O)[nH]c2=O)C(OC(=O)c2ccccc2)C1OC(=O)c1ccccc1)c1ccccc1 (centres undefined)	7	-42	i	2	14	-6
Cc1ccc(S(=O)(=O)CCC(=O)Nc2cc(C)on2)cc1	2	16	i	.	-3	0

Assay outcomes as filed in PubChem.
